The values below come from PubChem BioAssay AID2588 (National Center for Advancing Translational Sciences (NCATS), 2010).

Structures are written as SMILES. Results filed as inconclusive are left out. Activity calls are given as the source filed them. Calls come from the whole dose curve; as a rule, active = well fitted inhibition curve with a large enough effect; inconclusive = small, poorly fitted or top-dose-only effect, or effect the other way; inactive = flat fitted curve, though single readings scatter.

For the experiment, the target named is Lysosomal acid glucosylceramidase (Homo sapiens) (UniProt P04062). Briefly: qHTS Assay for Inhibitors and Activators of N370S glucocerebrosidase as a Potential Chaperone Treatment of Gaucher Disease: Activity in Non-Mutant Spleen Homogenate Using a Red Fluorescent Substrate. The settings on record: red fluorogenic substrate GCase activity; series mostly up to 50.2 µM. The source says: NIH Chemical Genomics Center [NCGC]
Lysosomal acid glucosylceramidase (Homo sapiens), sequence (P04062 whole entry, looked up): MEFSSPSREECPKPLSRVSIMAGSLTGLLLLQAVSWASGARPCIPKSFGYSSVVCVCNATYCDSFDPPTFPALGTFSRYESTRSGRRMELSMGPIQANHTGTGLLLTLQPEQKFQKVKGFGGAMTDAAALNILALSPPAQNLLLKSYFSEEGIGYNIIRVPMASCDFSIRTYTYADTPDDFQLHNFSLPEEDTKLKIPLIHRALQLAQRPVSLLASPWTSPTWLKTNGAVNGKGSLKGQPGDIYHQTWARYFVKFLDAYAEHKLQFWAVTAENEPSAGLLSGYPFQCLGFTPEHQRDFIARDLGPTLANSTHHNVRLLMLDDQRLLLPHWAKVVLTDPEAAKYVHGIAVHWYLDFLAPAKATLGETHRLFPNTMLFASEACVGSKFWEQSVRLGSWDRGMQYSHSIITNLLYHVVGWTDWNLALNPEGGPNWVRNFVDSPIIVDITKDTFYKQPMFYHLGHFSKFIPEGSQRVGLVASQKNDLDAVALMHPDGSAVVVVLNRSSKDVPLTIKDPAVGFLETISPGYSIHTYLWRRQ
NIH Molecular Libraries Probe Production Centers Network [MLPCN]
Assay Submitter (PI): Wei Zheng
Glucocerebrosidase (GC) catalyzes the hydrolysis of beta-glucocerebroside to glucose and ceramide in lysosomes. Mutations in the glucocerebrosidase gene result in Gaucher disease, an autosomal recessive lysosomal storage disorder. Many of the mutations encountered in patients with Gaucher disease are missense alterations that may cause misfolding, decreased stability and/or mistrafficking of this lysosomal protein. […] These inhibitors include iminosugar analogs and three non-iminosugar inhibitors identified from a previous HTS of 62,000 compounds with the wild type recombinant enzyme. However, the enhancement of enzyme activity by the chaperone action of an enzyme inhibitor must be balanced against the direct inhibition of the enzyme. An enzyme activator could also function as a chaperone by binding to the enzyme and helping to correct its misfolding and mistrafficking. While activators for GC have not yet been identified, they may have better therapeutic potential than inhibitors. Therefore the discovery and development of chemical activators may provide a new strategy for the chaperone therapy.
We have optimized a new assay using N370S mutant GC derived from the spleen of a Gaucher patient. […] In addition, the MLPCN compound library has expanded, which increases the chance of finding new and better probes.
This confirmation assay tests for compound activity in spleen homogenate containing wildtype enzyme using an alternate resorufin-based substrate.
NCGC Assay Protocol Summary:
This is a fluorogenic enzyme assay with resorufin-beta-D-glucopyranoside as the substrate and wildtype glucocerebrosidase from human spleen homogenate as the enzyme preparation. Upon the hydrolysis of this fluorogenic substrate, the resulting product, […] which can be detected by a standard fluorescence plate reader. Data were normalized to the controls for basal activity (without enzyme) and 100% activity (with enzyme). The AC50 values were determined from concentration-response data modeled with the standard Hill equation.
Assay buffer: 50 mM citric acid (titrated with potassium phosphate to pH 5.0), 100 mM potassium chloride, 10 mM sodium chloride, 1 mM magnesium chloride, 0.01% Tween-20.
1536-well assay protocol:
(1) Add 2 ul/well of spleen homogenate (27 ug final)
(2) Add 23 nL compounds in DMSO solution. The final titration was 0.5 nM to 58 uM.
(3) Add 2 ul of substrate (1 mM final)
(4) Incubate at 37C for 40 min.
(5) Add 2 ul stop solution (1M NaOH and 1M Glycine mixture, pH 10)
(6) Detect the assay plate in a ViewLux plate reader (PerkinElmer) with Ex=365 nm and Em=440nm.
Keywords: Glucocerebrosidase, beta-glucosidase, Gaucher Disease, pharmacological chaperone, chaperone therapy, high throughput screening, glucocerebrosidase inhibitor, MLSMR, MLSCN, NIH Roadmap, qHTS and NCGC
Consider `COc1ccc(S(=O)(=O)N2CCN(c3nc(-c4cccs4)nc4ccccc34)CC2)cc1OC`, for which the Potency was 224 nM (active). In the case of `CCc1cc(C(=O)N/N=C/c2c(C)[nH]c3ccccc23)cs1` it was “inactive”. In the case of `Cc1cc(N2CCC(C)CC2)nc2ccc(NC(=O)C3CCC(C)CC3)cc12` (stereo not given) it was 5010 nM (active).

Turning to `COc1ccc(S(=O)(=O)N2CCN(c3nc(-c4ccccc4)nc4ccccc34)CC2)cc1`, the Potency was 2510 nM (active). In the case of `O=[N+]([O-])c1ccccc1S(=O)(=O)N1CCN(c2nc(-c3cccs3)nc3ccccc23)CC1` it was 562 nM (active). In the case of `Cc1ccc(C)c(N2CCN(C(=O)CCC(=O)Nc3ccc4nc(N5CCOCC5)cc(C)c4c3)CC2)c1` it was 14100 nM (active); in that of `O=S(=O)(c1ccccc1)N1CCN(c2nc(-c3ccc(F)cc3)nc3cc(Cl)ccc23)CC1`, “inactive”. For `Cc1ccc(Cl)cc1NC(=O)c1ccccc1OCC(=O)Nc1ccc(Cl)cc1`, the Potency entry was “inactive”. As for `O=[N+]([O-])c1ccc(S(=O)(=O)N2CCN(c3nc(-c4cccs4)nc4ccccc34)CC2)cc1`, the Potency is 1120 nM (active). For `O=S(=O)(c1ccccc1F)N1CCN(c2nc(-c3cccs3)nc3ccccc23)CC1`, the Potency was 501 nM (active). For `O=C(COc1ccccc1[N+](=O)[O-])Nc1ccc(Br)cc1`, the Potency entry is “inactive”.

Regarding `Cc1cc(C)n2ncc(C(=O)Nc3cccc(O)c3)c2n1`, the Potency result is “inactive”. As for `CN(c1ccc(C(=O)Nc2nccs2)cc1)S(=O)(=O)c1ccccc1`, the figure is 35500 nM (active); as for `O=S(=O)(c1cccc(C(F)(F)F)c1)N1CCN(c2nc(-c3ccccc3)nc3ccccc23)CC1`, 8910 nM (active); as for `COc1ccccc1OCC(=O)Nc1oc(-c2ccccc2)c(-c2ccccc2)c1C#N`, “inactive”. In the case of `CCCC1CCC(C(=O)Nc2ccc3nc(N4CCOCC4)cc(C)c3c2)CC1` (stereo not given) it was 447 nM (active). On to `O=S(=O)(c1ccc(Cl)cc1)N1CCN(c2nc(-c3ccc(F)cc3)nc3cc(Cl)ccc23)CC1`, for which the Potency entry is “inactive”. As for `O=c1cc(N2CCCCC2)c(-c2ccccc2)nn1Cc1c(Cl)cccc1Cl`, the entry is “inactive”. As for `Cc1cc(C)cc(N(CC(=O)NC2CCCCCC2)S(=O)(=O)c2c(C)[nH]c(=O)[nH]c2=O)c1`, the figure is 631 nM (active). In the case of `COc1ccc(Nc2nc(-c3cccs3)nc3ccccc23)cc1` it was 1410 nM (active); in that of `O=S(=O)(c1cccc(C(F)(F)F)c1)N1CCN(c2nc(-c3cccs3)nc3cc(Cl)ccc23)CC1`, “inactive”. `N#Cc1ccc(S(=O)(=O)N2CCN(c3nc(-c4cccs4)nc4ccccc34)CC2)cc1`: the Potency is 794 nM (active). In the case of `O=S(=O)(c1ccc2c(c1)OCCO2)N1CCN(c2nc(-c3ccccc3)nc3ccccc23)CC1` it was 4470 nM (active). Turning to `O=S(=O)(c1cccc(C(F)(F)F)c1)N1CCN(c2nc(-c3cccs3)nc3ccccc23)CC1`, the Potency is 794 nM (active).

For `COc1cc2c(cc1NC(=O)COC(=O)[C@@H](NC(=O)c1ccccc1)C(C)C)oc1ccccc12`, the Potency result is “inactive”. Consider `CCN(CC)c1cc(C)c2cc(NC(=O)C3CCC(C)CC3)ccc2n1` (stereo not given), for which the Potency is 15800 nM (active). In the case of `O=S(=O)(c1ccc(Cl)cc1)N1CCN(c2nc(-c3ccc(Cl)cc3)nc3ccccc23)CC1` it was “inactive”; in that of `NS(=O)(=O)c1ccc(S(=O)(=O)N2CCN(c3nc(-c4cccs4)nc4ccccc34)CC2)cc1`, 2240 nM (active); in that of `Cc1ccc(NC(=O)COc2ccccc2C(=O)Nc2ccccc2)cc1Cl`, “inactive”. In the case of `CC1(C)CC(=O)C2=C(C1)c1c(ccc3ccccc13)NC2c1ccc(Br)o1` (stereo not given) it was “inactive”; in that of `Cc1ccc(S(=O)(=O)N2CCN(c3nc(-c4cccs4)nc4ccccc34)CC2)cc1`, 316 nM (active).

On to `N#Cc1ccccc1S(=O)(=O)N1CCN(c2nc(-c3cccs3)nc3ccccc23)CC1`, for which the Potency was 1120 nM (active). As for `COc1cccc(CN(C)c2nc(-c3cccs3)nc3ccccc23)c1`, the figure is 2000 nM (active); as for `S=C(NCCCc1cnc[nH]1)NCCCN(Cc1ccc(Cl)c(Cl)c1)c1ccc(Br)cn1`, 1000 nM (active).

Consider `CCCCNC(=O)c1ccc(NS(=O)(=O)c2ccccc2)cc1`, for which the Potency entry is “inactive”.

Take `Clc1ccccc1-c1nccc(NCc2ccccc2)n1`: the Potency was 3980 nM (active). As to `O=[N+]([O-])c1cccc(S(=O)(=O)N2CCN(c3nc(-c4cccs4)nc4ccccc34)CC2)c1`, the Potency was 1120 nM (active).

In the case of `CCOc1ccc(N(CC(=O)NC2CCCCCC2)S(=O)(=O)c2c(C)[nH]c(=O)[nH]c2=O)cc1`, the Potency was 1410 nM (active). As for `Cc1cccc(Nc2nc(NCCO)nc(N3CCCC3)n2)c1`, the entry is “inactive”. In the case of `Cc1ccc(S(=O)(=O)N2CCN(c3nc(-c4ccc(F)cc4)nc4cc(Cl)ccc34)CC2)cc1` it was “inactive”.
